In PubChem BioAssay AID493194 (Broad Institute, 2011):
Measured potencies and affinities stand elsewhere. Results filed as inconclusive are left out. The source made the active and inactive calls.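 Rule for the calls: active = a valid curve of falling signal whose half-effect concentration is at most ten times the top tested dose; inconclusive = flat curve at 30 to 70% inhibition, or poor fit; inactive = signal rise, flat within 30%, or potency beyond limit.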

Molecular target: Scavenger receptor class B member 1 (Mus musculus) (UniProt Q61009)
Sequence (Q61009 whole entry, looked up): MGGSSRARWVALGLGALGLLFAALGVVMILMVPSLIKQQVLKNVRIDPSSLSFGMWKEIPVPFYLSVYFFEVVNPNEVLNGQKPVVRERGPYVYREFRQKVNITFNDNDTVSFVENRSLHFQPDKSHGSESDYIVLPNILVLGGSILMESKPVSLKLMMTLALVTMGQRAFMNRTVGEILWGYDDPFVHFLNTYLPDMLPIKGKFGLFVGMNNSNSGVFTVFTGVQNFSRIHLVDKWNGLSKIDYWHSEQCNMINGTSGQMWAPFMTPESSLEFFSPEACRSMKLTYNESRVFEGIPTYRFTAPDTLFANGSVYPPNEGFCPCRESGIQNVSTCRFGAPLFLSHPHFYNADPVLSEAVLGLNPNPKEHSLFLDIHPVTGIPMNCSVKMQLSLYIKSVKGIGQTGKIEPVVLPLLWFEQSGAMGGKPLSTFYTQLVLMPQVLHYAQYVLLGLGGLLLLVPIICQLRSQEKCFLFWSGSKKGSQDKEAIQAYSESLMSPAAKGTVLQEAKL
Assay: inhibitors of SR-BI mediated HDL lipid uptake, dose response, ldlA[mSR-BI] cells, fluorescence, cherry pick (AID 493194);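 note: CHO cells lacking LDL receptor and overexpressing mouse SR-BI; cellular uptake of fluorescently labeled HDL measured as cell fluorescence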
Conditions: CHO ldlA[mSR-BI] DiI-HDL uptake fluorescence, 3 h; series mostly up to 35 µM

outcome, inactive:
O=C(CSc1cn(CCNC(=O)c2cccs2)c2ccccc12)NCC1CCCO1 (stereo not given), COc1cc(NC(=O)C2CC(c3c(F)cccc3Cl)=NO2)c(OC)cc1Cl (stereo not given), Cc1ccc(OCc2cc(C(=O)N3CCCC(O)C3)no2)cn1 (stereo not given), Cc1ccccc1C(=O)N1CCc2cc(-c3nc(NC(=O)Cc4ccc5c(c4)OCO5)sc3C)ccc21, Cn1c(C(=O)N2CCC(C(=O)N3CCN(Cc4ccc5c(c4)OCO5)CC3)CC2)cc2sccc21, COc1ccc2c(c1)-c1c(sn(-c3ccc(OC)c(OC)c3)c1=S)C(C)(C)N2, CC(C)C(C(=O)OCC(=O)c1ccc2c(c1)NC(=O)CO2)N1C(=O)c2ccccc2C1=O (stereo not given), COc1ccc(-c2[nH]c(-c3ccc(F)cc3)nc2SCC(=O)NC2CCCC2)cc1, CCc1cc(=O)oc2c3c(cc(OCC(=O)NCc4ccco4)c12)OC(C)(C)CC3, CN(C(=O)c1ccc2c(c1)CCN2S(C)(=O)=O)c1ccccc1, O=C(O)c1cc(N2C(=O)C=CC2=O)cc(N2C(=O)C=CC2=O)c1, Cn1c(CCN2CCN(c3ccccn3)CC2)nc2cc(NS(=O)(=O)c3ccc(Cl)cc3)ccc21, CC(C)c1nnc(NC(=O)CCC(=O)N2CCN(C3c4ccccc4-c4ccccc43)CC2)s1, Cc1ccc2nc3c(c(C(=O)OCC(=O)N(C)C4CCS(=O)(=O)C4)c2c1)CCCC3 (stereo not given), CC(Sc1nc2cc([N+](=O)[O-])ccc2n1-c1ccc(F)cc1)C(=O)NCc1ccc2c(c1)OCO2 (stereo not given)
